Holding throughout (conditions): n = 1
Assay [1] deals with BMPR1A.
The subject of assay [2] is BMPR1B.
The test system of assay [3] is BMPR2.
The subject of assay [4] is BMX.
The subject of assay [5] is BRAF.
The subject of assay [6] is T1, BRK.
T1 construct: gene PTK6

Assay [7] deals with BRSK1.
Assay [8] deals with BRSK2.
Assay [9] concerns BTK.
For assay [10], the system named is BUB1.
[11] abbreviates: concentration: 1 μM, replicates: in singlicate.

Where two headings read alike, the source gives them in different places.
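Further: KINOMEscan kinase panel screen.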

Take `O=S(=O)(c1ccc(-c2ccnc3[nH]ccc23)cc1)N1CCCC1` [GSK846226]: the “%Inh” value was 0% in assay [1] (setting [11]); 0% in assay [2] (setting [11]); 24% in assay [3] (setting [11]); 10% in [4] (setting [11]); 0% in [5] (setting [11]); 0% in assay [6] (setting [11]). Besides, the “%Inh” value in assay [7] (setting [11]), in assay [8] (setting [11]), in assay [9] (setting [11]) and in assay [10] (setting [11]) was 0% in each case.

For the molecule `Cn1cncc1-c1ccc2ncnc(Nc3ccc(OCc4ccccc4)cc3)c2c1` [GW320571], the “%Inh” value in assay [1] (setting [11]) came out at 17%; in [2] (setting [11]) it was 0%; in assay [3] (setting [11]), 0%; in assay [4] (setting [11]) it was 28%; in [5] (setting [11]) it was 3%; in assay [6] (setting [11]), 15%. Moreover, the “%Inh” value is 0% in assay [7] (setting [11]), 0% in assay [8] (setting [11]), 0% in assay [9] (setting [11]) and 26% in assay [10] (setting [11]).

On to `Cc1ccc(NC(=O)Nc2cccc(C(F)(F)F)c2)cc1` [GSK955403], for which the “%Inh” value in assay [1] (1 µM) was 94.6%; in assay [2] (1 µM), 0%; in assay [3] (1 µM), 1%; in [4] (1 µM) it was 0%; in assay [5] (1 µM) it was 0%; in [6] (1 µM) it was 0%. Also, the “%Inh” value in assay [7] (1 µM), in assay [8] (1 µM), in assay [9] (1 µM) and in assay [10] (1 µM) was 0% in each case.

For `Cc1ccc(-c2cc(-c3c[nH]nc3-c3ccccn3)ccn2)cc1` [GW684088], the “%Inh” value is 0% in assay [1] (setting [11]); 18% in [2] (setting [11]); 0% in assay [3] (setting [11]); 36% in [4] (setting [11]); 0% in [5] (setting [11]); 3% in [6] (setting [11]). For the same molecule, the “%Inh” value is on record as 0% in assay [7] (setting [11]), 0% in [8] (setting [11]), 51% in assay [9] (setting [11]) and 40% in assay [10] (setting [11]).

For the molecule `O=c1cc(N2CCOCC2)nc2n(Cc3cccc(Cl)c3Cl)ccn12` [GSK2286295], the “%Inh” value in assay [1] (setting [11]) came to 0%; in [2] (setting [11]), 0%; in assay [3] (setting [11]), 0%; in [4] (setting [11]), 25%; in assay [5] (setting [11]), 0%; in [6] (setting [11]) it was 8%. In addition, the “%Inh” value came out at 13% in assay [7] (setting [11]), 0% in assay [8] (setting [11]), 0% in assay [9] (setting [11]) and 0% in assay [10] (setting [11]).

On to `Cl.O=C(Nc1cccc(-c2nn3ncccc3c2-c2ccnc(Nc3cccnc3)n2)c1)c1c(F)cccc1F` [GSK312879], for which the “%Inh” value is 0% in assay [1] (setting [11]); 0% in assay [2] (setting [11]); 0% in [3] (setting [11]); 24% in assay [4] (setting [11]); 91.6% in assay [5] (setting [11]); 21% in assay [6] (setting [11]). Further, the “%Inh” value in assay [7] (setting [11]) is recorded as 8%; in assay [8] (setting [11]) it was 0%; in assay [9] (setting [11]), 0%; in assay [10] (setting [11]), 7%.

Regarding `O=C(Nc1n[nH]c2cc(-c3cccc(F)c3F)ccc12)C1CC1` [SB-733894], the “%Inh” value in assay [1] (setting [11]) stood at 31%; in assay [2] (setting [11]), 31%; in assay [3] (setting [11]), 52%; in assay [4] (setting [11]), 0%; in [5] (setting [11]) it was 0%; in assay [6] (setting [11]) it was 0%. Besides, the “%Inh” value in assay [7] (setting [11]) was found to be 54%; in assay [8] (setting [11]) it was 58%; in assay [9] (setting [11]), 0%; in [10] (setting [11]), 0%.

`Fc1cc(Cl)ccc1Nc1ccnc2cc(I)ccc12` [GW551191]: the “%Inh” value in [1] (setting [11]) was found to be 0%; in [2] (setting [11]), 0%; in [3] (setting [11]), 8%; in [4] (setting [11]) it was 0%; in assay [5] (setting [11]) it was 12%; in [6] (setting [11]), 19%. In addition, the “%Inh” value worked out at 2% in assay [7] (setting [11]), 0% in assay [8] (setting [11]), 0% in assay [9] (setting [11]) and 54% in assay [10] (setting [11]).

Source of the values: PMC5540273 (PLoS ONE, 2017).
